# LMNA splice mod – qHTS Assay for Modulators of Lamin A Splicing. HeLa LMNA splicing GFP/RFP minigene ratio, 48 h. hit rate 0.01% among 200,000. Potency, µM (series often up to 46.1 µM), for the others: at the highest dose ratio change, negative = inhibition, usual class: inhibitors; active = well fitted inhibition curve with a large enough effect in the signal ratio, with a control signal flat, not every such curve was filed as active; inconclusive = small, poorly fitted or top-dose-only effect, or effect the other way, or a change in a side signal; the % refers to the signal ratio; note: potency is the fitted concentration of half-maximal effect; % is set by controls: 0 for no effect and ±100 for the full control effect
#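 S3 HeLa stable clones carrying a lamin A-EGFP splicing minigene plus DsRed2 were seeded at 600 cells/well in Opti-MEM with 2% FBS, pin-dosed and incubated 48 h at 37°C. Acumen cytometry (488 nm) gave the GFP/RFP total-intensity ratio.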
# G9a inh – qHTS Assay for Inhibitors of Histone Lysine Methyltransferase G9a. G9a H3K9 monomethylation, AlphaScreen, 2 h. Potency, µM (highest dose often 102 µM), for the others: top-dose activity, negative = inhibition, most hits filed as inhibitors. hit rate 8.8% among 350,000; note: potency is the fitted concentration of half-maximal effect; % is set by controls: 0 for no effect and ±100 for the full control effect; nearly all actives have a fitted effect of over 75% in size
# Target sequence (Q96KQ7 913-1193 limits assumed): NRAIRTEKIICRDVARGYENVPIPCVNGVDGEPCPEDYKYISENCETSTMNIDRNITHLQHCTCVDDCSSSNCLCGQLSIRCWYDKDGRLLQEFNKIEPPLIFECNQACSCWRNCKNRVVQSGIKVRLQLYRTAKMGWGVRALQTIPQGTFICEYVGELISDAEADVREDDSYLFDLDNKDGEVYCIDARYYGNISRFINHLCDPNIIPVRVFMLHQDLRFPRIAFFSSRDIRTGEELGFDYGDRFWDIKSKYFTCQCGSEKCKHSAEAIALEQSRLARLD
#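 Methyltransferase reactions run at room temperature for 2 h (20 nM enzyme, 500 nM biotin-H3K9 peptide, 20 uM SAM) after a 15 min compound preincubation; product detected by AlphaScreen beads and anti-H3K9me1 antibody.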
# Sfp PPTase inh – qHTS Assay for Inhibitors of Bacillus subtilis Sfp phosphopantetheinyl transferase (PPTase); hit rate 3.5% among 310,000; Potency, µM, for the others: largest response in the series, negative = inhibition, usual class: inhibitors; 4'-phosphopantetheinyl transferase ffp (Bacillus subtilis), Q9F4F7; Biochemical Sfp PPTase activity, qHTS;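 note: the enzyme is Sfp with the accession as filed and its product quenches rhodamine fluorescence; potency is the fitted concentration of half-maximal effect; 0% = enzyme reaction without inhibitor and -100% = no enzyme wells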
#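 Reaction rates are the 30-min fluorescence difference (ex 525, em 598 nm) in wells containing 15 nM Sfp, 5 uM rhodamine-CoA and 12.5 uM BHQ-2-YbbR at pH 7.6 with 10 mM MgCl2.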
# JMJD2E inh – qHTS Assay for Inhibitors of Human Jumonji Domain Containing 2E (JMJD2E); Potency, µM (highest dose often 57.1 µM), without a hit: top-dose activity change, negative = inhibition, most hits filed as inhibitors; JMJD2E catalytic domain, FDH-coupled NADH fluorescence (FDH is formaldehyde dehydrogenase); hit rate 1.6% among 230,000; active = well fitted inhibition curve with a large enough effect, not every such curve was filed as active; inconclusive = small, poorly fitted or top-dose-only effect, or another doubt; inactive = no such curve, though single readings can be large or run the other way;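 note: potency is the fitted concentration of half-maximal effect; 0% = wells with enzyme and -100% = buffer wells without enzyme; nearly all actives have a fitted effect of over 50% in size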
# Target sequence (B2RXH2 1-337 limits assumed): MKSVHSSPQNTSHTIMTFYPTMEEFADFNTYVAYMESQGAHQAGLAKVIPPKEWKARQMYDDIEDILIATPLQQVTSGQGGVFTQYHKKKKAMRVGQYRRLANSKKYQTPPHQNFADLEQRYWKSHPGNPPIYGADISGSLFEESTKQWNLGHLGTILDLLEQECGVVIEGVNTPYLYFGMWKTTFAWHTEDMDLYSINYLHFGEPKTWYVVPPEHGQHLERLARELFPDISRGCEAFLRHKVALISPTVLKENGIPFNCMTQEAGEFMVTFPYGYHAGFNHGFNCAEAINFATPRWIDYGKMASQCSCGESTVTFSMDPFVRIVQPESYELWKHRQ
# miR-21 act – qHTS Assay for Modulators of miRNAs and/orActivators of miR-21; HeLa miR-21 FLuc reporter, luciferase, 48 h; Potency, µM (highest dose often 38.3 µM), for inactives: at the top dose activity change, positive = activation, hits mostly activators; 340,000 tested, under 10 active; AID 2288, 2010;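 note: % of control where 0% means no effect; miR-21 action dims this reporter so a rising signal means less miR-21 action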
#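 Using DMEM plus 10% FBS, HeLa miR-21-FLuc cells are incubated with test compounds (final up to about 40uM) for 48 hours; firefly luciferase signal is then imaged following reagent-mediated lysis.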
# ALDH1A1 inh – qHTS Assay for Inhibitors of Aldehyde Dehydrogenase 1 (ALDH1A1); Potency, µM (highest dose often 75.3 µM), for the others: top-dose activity, negative = inhibition, usual class: inhibitors; Aldehyde dehydrogenase 1A1 (Homo sapiens), P00352; Purified ALDH1A1, NADH fluorescence, propionaldehyde substrate; hit rate 7.3% among 220,000; AID 1030, 2008; active = well fitted inhibition curve with a large enough effect, not every such curve was filed as active; inconclusive = small, poorly fitted or top-dose-only effect, or another doubt; inactive = no such curve, though single readings can be large or run the other way;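 note: potency is the fitted concentration of half-maximal effect; plate controls were no enzyme wells and a reference inhibitor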
# * = called active by the depositor; ? = inconclusive; . = no result shown; [ ] = another dose, or the depositor's remark. Compounds with a hit are over-represented: about 13% of the library has one in this group of screens. Unless noted, calls come from the whole dose curve; as a rule, active = well fitted curve in the direction sought with a large enough effect; inconclusive = small, poorly fitted or top-dose-only effect, or another doubt; inactive = no such curve, though single readings can be large; an effect the other way counts as inactive or inconclusive.
SMILES,LMNA splice mod,G9a inh,Sfp PPTase inh,JMJD2E inh,miR-21 act,ALDH1A1 inh
N#Cc1cc2c(nc1SCc1ccccc1)CCCCC2,5.0%,226.8%,-14.1%,4.5%,-13.9%,8.0%
CCCCSCCCNC(=O)CN1C(=O)COc2ccc(S(=O)(=O)N3CCCC3)cc21,.,8.2%[59 µM],.,.,2.2%,.
C#CCOCCOCCOCCNc1nc(N2CCN(C(=O)Cn3cc(CCCN=C(N)N)nn3)CC2)nc(N2CCN(C(=O)[C@H]([C@@H](C)CC)n3cc(CCCN=C(N)N)nn3)CC2)n1,-1.9%,22.4µM*,-5.5%,-16.4%,-8.9%,14.0%
CCc1c(C)sc(NC(=O)C2CC(c3c(F)cccc3Cl)=NO2)c1C#N (stereo not drawn),.,5.6%,19.1%,.,-22.2%,.
Cc1ccccc1-n1c(=O)cc(N2CCc3ccccc32)[nH]c1=O,-12.9%,18.8%[59 µM],56.2µM*,-14.5%,-0.6%,?
COc1ccc(C2C=C(C34CC5CC(CC(C5)C3)C4)NC(=S)N2)cc1OC (stereo not drawn),?,?,-6.9%,-9.3%,2.1%,7.94µM*
COc1ccc(NC(=O)CSc2nnc(Cc3cccn3C)n2-c2ccc(OC)cc2)cc1,-9.9%,44.7µM*,4.4%,-8.4%,-4.5%,14.1µM*
Cn1c2c(c(=O)n(C)c1=O)C(c1ccccc1Cl)C(C#N)=C(N)O2 (stereo not drawn),.,25.1µM*,-14.9%,-4.1%,-2.8%,.
CC1CCN(C(=S)NC(=O)C2CCCCC2)CC1,-3.8%,-31.4%[59 µM],9.1%,5.7%,-16.1%,?
O=C1c2c(O)cc(O)cc2O[C@@]12c1c(cc(O)c3c1O[C@H](c1ccc(O)cc1)[C@@H](O)C3)O[C@@H]2c1ccc(O)cc1,-8.4%,50.1µM*,21.1%,-5.8%,-1.5%,-3.5%
Cc1cccc(N2CCN(C(=O)c3cnn(-c4ccccc4)c3C3CCN(C(=O)OC(C)(C)C)CC3)CC2)c1C,?,-45.3%[59 µM],.,.,?,.
O=C(COc1ccc(F)cc1)Nc1cc(Cl)ccc1-n1cncn1,.,56.2µM*,.,.,.,.
O=C1c2cccc3cccc(c23)C(=O)N1CCN1CCN(CC(O)COc2ccc3ccccc3c2)CC1 (stereo not drawn),-18.5%,?,25.1µM*,?,2.0%,-13.7%
CCN(Cc1ccncc1)C(=O)c1cc(COc2c(F)cccc2F)on1,.,20.8%,18.2%,.,-5.7%,.
O=C(CSc1nnnn1-c1ccccc1)NCc1cccs1,20.4%,.,15.8%,3.1%,-7.8%,-12.3%
CCN(CC)CCCOc1ccc(C)cc1Br,23.7%,20µM*,-12.5%,?,-2.0%,?
Cc1cc(C=O)c(C)n1-c1ccc(N2CCOCC2)c([N+](=O)[O-])c1,-0.1%[46 µM],?,5.2%,-4.2%,1.4%,2.51µM*
Cc1c(Cl)cccc1NC(=O)CN1C(=O)COc2ccc(S(=O)(=O)Nc3ccccc3)cc21,.,-18.1%[59 µM],.,.,3.7%,.
CCCS(=O)(=O)c1nc(S(=O)(=O)c2ccc(C)cc2)c(NCc2ccccc2Cl)s1,.,1.1%[59 µM],.,.,-10.0%,.
CCN(C(=O)C1CCN(S(=O)(=O)c2ccc3c(c2)CCCN3C(=O)C2CCC2)CC1)c1cccc(C)c1,?,-8.1%[59 µM],.,.,?,.
CCCc1ccc(OC(=O)c2ccc(O)cc2Cl)cc1,.,41.5%,1.4%,3.2%,-17.0%,3.8%
O=C(C[n+]1ccc(-c2cc(C(=O)Nc3cccc(C(F)(F)F)c3)c3ccccc3n2)cc1)c1cccc([N+](=O)[O-])c1,5.3%[46 µM],50.1µM*,50.1µM*,-5.7%,15.5%,-3.7%
Cc1cccc(-c2nc(C)c(CCNC(=O)C(=O)Nc3ccc(C)c(C)c3)s2)c1,-7.9%[46 µM],21.6%[59 µM],.,.,-0.6%,.
CCc1c(C)sc2c1CCN(Cc1cccc(OC)c1)C2c1ccccc1 (stereo not drawn),?,-3.6%[12.7 µM],.,.,?,.
Cc1ccc(CN2CCSCC2)c(C)c1,0.3%,4.47µM*,?,7.3%,6.0%,-6.3%
SMILES,LMNA splice mod,G9a inh,Sfp PPTase inh,JMJD2E inh,miR-21 act,ALDH1A1 inh
O=C(O)c1ccc(CN2C(=O)c3cccc4c([N+](=O)[O-])ccc(c34)C2=O)cc1,.,44.7µM*,?,.,0.5%,.
COc1ccc(CC(=O)NNC(=O)CSc2nnc(Cc3ccc(OC)cc3)n2-c2ccccc2)cc1,-9.4%,10µM*,-5.7%,8.0%,1.2%,-9.5%
COc1cc(/C=C2\SC(=S)N(CCC(=O)N3CCN(C)CC3)C2=O)cc(OC)c1OC,.,50.1µM*,-16.7%,.,0.5%,.
Cc1ccccc1-c1nccc(NCCN2CCOCC2)n1,5.9%,0.6%[0.501 µM],?,.,.,31.6µM*
CCCOc1ccccc1OCC(=O)Nc1cc(Cl)ccc1-n1cncn1,.,44.7µM*,.,.,.,.
Cc1cccc(N2CCN(C(=O)C3CCCCC3)CC2)c1C,-20.1%,18.7%[59 µM],-18.4%,1.8%,0.9%,-11.2%
CC(C)(C)OC(=O)[C@H](C1N[C@@H](C(=O)O)C(C)(C)S1)N1C(=O)c2ccccc2C1=O (stereo partly drawn),.,.,.,.,.,3.4%[13.5 µM]
C(=N\N1CCN(Cc2cccc3ccccc23)CC1)/c1cccs1,.,50.1µM*,0.4%,3.7%,-0.5%,.
Cc1ccc(C(O)(COC(=O)C(C)C)COC(=O)C(C)C)c(O)c1,.,21.7%[12.7 µM],79.4µM*,-6.2%,0.5%,7.94µM*
COC(=O)C1=C(C)OC(N)=C(C#N)C1c1ccc(OC)c(OC)c1OC (stereo not drawn),-3.1%,-0.9%[12.7 µM],23.3%,-5.9%,-8.4%,0.1%
Cc1nn(-c2ccccc2)c(N2CCCC2)c1/C=N/Nc1ccc(S(N)(=O)=O)cc1[N+](=O)[O-],?,10µM*,-9.5%,-5.3%,-12.5%,-10.9%
CC(C)(C)c1ccc(C(=O)NNc2ncnc3c2cnn3-c2ccccc2)cc1,?,9.5%[59 µM],.,.,-4.3%,.
Cc1ccc2c(c1)C(=O)N(CCCCO)C2=O,5.5%,11.4%[59 µM],10.6%,-9.7%,-1.8%,2.3%
COc1cc(NC(=O)COCc2cc(-c3ccc4c(c3)OCO4)on2)cc(OC)c1,-9.3%[46 µM],2.3%[59 µM],.,.,24.8%,.
CCN(CC)CC#CCC1(O)c2ccccc2-c2ccccc21,10.1%,16.4%[59 µM],10.3%,1.7%,-3.7%,5.2%

# Assay outcomes deposited in PubChem BioAssay by National Center for Advancing Translational Sciences (NCATS).
